Inconclusive results are not listed. Where a call stands in place of a potency, no number is given. Activity calls are given as the source filed them. Calls follow the shape of the dose curve; as a rule, active = well fitted inhibition curve with a large enough effect; inconclusive = small, poorly fitted or top-dose-only effect; inactive = no such curve, though single readings can be large or run the other way. Numbered stars: 1 amine (or outer) side, 2 acyl side, 3 side chain; on linkers, the order of the positions; unused ones are H or OH. Bridge positions count the residues as written; N and C are the ends. Square brackets hold non-standard residues; d marks the D form. Peptide text beside a SMILES is read from it. * marks the point of attachment. ξ: configuration not given here. ξhTyr(3S-OH,4S-OH,3'-OSO3H) = NC(C(=O)O)[C@H](O)[C@@H](O)c1ccc(O)c(OS(=O)(=O)O)c1; Orn(4R-OH,5R-OH) = O=C([C@H](C[C@@H](O)[C@@H](O)N[*:3])N[*:1])[*:2]; X6 = CCCCCOc1ccc(-c2cc(-c3ccc(C(=O)*)cc3)no2)cc1; X7 = C[C@H]1CN([*:1])C(C(=O)[*:2])[C@H]1O; ξGln(3R-OH) = NC(=O)C[C@@H](O)C(N)C(=O)O; ξPro(4R-OH) = O=C(O)C1C[C@@H](O)CN1; ξThr(3R) = C[C@@H](O)C(N)C(=O)O

This experiment has as its target Retinaldehyde dehydrogenase 3 (Homo sapiens) (UniProt P47895). The experiment is described as follows: qHTS for Inhibitors of the Aldehyde Dehydrogenase Family (ALDH1A3) Primary screen (AID 2061315). Particulars: ALDH inhibition qHTS; series mostly up to 56 µM.
Regarding `COc1ccc(N2CCN(CCCNC(=O)Cn3c(=O)c4cccn4c4c(C)ccnc43)CC2)cc1`, the Potency entry is “inactive”.
The value for `Cc1ccccc1CN1CCn2c1nc1c(c2=O)CN(Cc2ccccc2)CC1` was “inactive”; that for `O=S(=O)(Nc1cc(Cl)c(Oc2cnc3ccccc3c2)c(Cl)c1)c1ccc(Cl)cc1Cl` was “inactive”; that for `CCCCCCOc1cc2c(cc1N(C)c1ncc(C(=O)O)cn1)C(C)(C)CCC2(C)C` was “inactive”.
The value for `COc1ccc(-c2nc(-c3cc(C(F)(F)F)cc(C(F)(F)F)c3)n(Cc3ccc(C(N)=O)cc3)c2-c2ccc(OC)cc2)cc1` was “inactive”; that for `CCCCCOc1ccc(-c2cc(-c3ccc(C(=O)N[C@H]4C[C@@H](O)[C@@H](O)NC(=O)C5[C@@H](O)[C@@H](C)CN5C(=O)C([C@H](O)CC(N)=O)NC(=O)C([C@H](O)[C@@H](O)c5ccc(O)c(OS(=O)(=O)O)c5)NC(=O)C5C[C@@H](O)CN5C(=O)C([C@@H](C)O)NC4=O)cc3)no2)cc1` (stereo partly drawn) (X6-[Orn(4R-OH,5R-OH)][ξThr(3R)][ξPro(4R-OH)][ξhTyr(3S-OH,4S-OH,3'-OSO3H)][ξGln(3R-OH)][X7]; lactam 1-C) was “inactive”; that for `CC(C)c1c(NC(=O)Nc2ccc(Cl)cc2)c(=O)n(-c2ccccc2)n1C` was “inactive”.
As for `CC[C@H]1OC(=O)[C@H](C)[C@@H](O[C@H]2C[C@@](C)(OC)[C@@H](O)[C@H](C)O2)C(C)[C@@H](O[C@@H]2O[C@H](C)C[C@H](N(C)C)[C@H]2O)[C@](C)(O)C[C@@H](C)CN(C)[C@H](C)[C@@H](O)[C@]1(C)O` (some centres undefined), the entry is “inactive”.
Regarding `CC(C)(C)c1ccc(CNC(=S)NCc2ccc(NS(C)(=O)=O)c(F)c2)cc1`, the Potency entry is “inactive”.

For the origin of these results see PubChem BioAssay (NCATS).
